About 3,200 (1.1%) of roughly 290,000 compounds were called active. The sample as a whole holds a higher share of actives than the screen did. A number with no mark means an inactive call. Rule as the data show it: active = inhibition above about 60%; inactive = the rest.
The compounds below were run against Phosphoethanolamine/phosphocholine phosphatase (Homo sapiens) (UniProt Q8TCT1) (assay: PubChem AID 1565). Details: recombinant PHOSPHO1, absorbance phosphatase assay; at 13.3 µM; hits give high values.
Sequence of Phosphoethanolamine/phosphocholine phosphatase (Homo sapiens) (Q8TCT1 whole entry, looked up): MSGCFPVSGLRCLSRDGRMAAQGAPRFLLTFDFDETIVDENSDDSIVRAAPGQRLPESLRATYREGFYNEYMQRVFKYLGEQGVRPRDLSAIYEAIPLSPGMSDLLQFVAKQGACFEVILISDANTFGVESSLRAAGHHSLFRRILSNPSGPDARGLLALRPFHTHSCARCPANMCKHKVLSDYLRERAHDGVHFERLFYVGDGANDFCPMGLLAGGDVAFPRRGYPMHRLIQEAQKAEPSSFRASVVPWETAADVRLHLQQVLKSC
For COc1ccc2[nH]c(=O)c(-c3noc(-c4ccc(F)cc4)n3)cc2c1, the inhibition was 80.2% (active). Work on Cc1ccc(N(CC(=O)NCC2CCCO2)C(=O)CNS(=O)(=O)c2ccc(Cl)cc2)cc1 (stereo not drawn) yielded an inhibition of 32.5%. With NS(=O)(=O)c1ccc(NC(=O)COC(=O)c2ccc(Cl)nc2)cc1 the inhibition was 8.4%. Cc1cccc(CNS(=O)(=O)c2ccc(-c3cnc(C4CC4)o3)cc2)c1 gave an inhibition of 32.9%. Compound CCCCNC(=O)CSc1nc2ccc(NC(=O)CSc3nnc(N)s3)cc2s1 has an inhibition of -25.6%. With O=C(CSc1nnc(-c2cccs2)n1-c1ccccc1)N1CCN(C(=O)c2ccco2)CC1 the inhibition was 89.7% (active). Compound COc1ccc(CCNS(=O)(=O)c2ccc(F)cc2)cc1OC has an inhibition of -6.8%. For CCOC(=O)c1cc(S(=O)(=O)NCCc2ccc(OC)c(OC)c2)cn1C, the inhibition was 69.7% (active). Cn1ccnc1SCC(=O)Nc1ccc2c(c1)OCCO2 showed an inhibition of 19.8%. CCc1ccc(N(CC(=O)NCc2cccnc2)S(=O)(=O)c2ccccc2)cc1 showed an inhibition of 4.5%. For COc1cccc(CNS(=O)(=O)c2cc3c(cc2C)n(C)c(=O)c(=O)n3C)c1, the inhibition was -3.5%. For COc1ccccc1NC(=O)CSc1nnc(C)n1CC1CCCO1 (stereo not drawn), the inhibition was 2.5%. In the case of O=C(CSc1nnc(-c2cccs2)n1Cc1ccccc1)N1CCc2ccccc2C1, the inhibition is reported as 78.3% (active). In the case of CCCn1c(SCC(=O)N2CCc3ccccc32)nnc1-c1ccncc1, the inhibition is reported as 1.6%. Compound Cn1c(-c2sccc2OCc2cccc(C(F)(F)F)c2)n[nH]c1=S has an inhibition of 36.7%. In the case of O=S(=O)(Cc1cc(Cl)nc(-c2cccnc2)n1)c1ccccc1, the inhibition is reported as 17.6%. Compound Oc1ccc(Br)cc1/C=N/Nc1ccccn1 has an inhibition of 22.9%. With Cc1c(NC(=O)c2coc(=O)c(Br)c2)c(=O)n(-c2ccccc2)n1C the inhibition was -69.6%. Cc1ccc(S(=O)(=O)C(C#N)c2nc3ccccc3nc2N2CCCC2)cc1C (stereo not drawn) was tested, and the inhibition was 95.8% (active). Cc1ccc(NC(=O)CCC(=O)N/N=C/c2ccco2)c(C)c1 was tested, and the inhibition was -4.9%. CC1CC(C)CN(c2ccc(S(=O)(=O)N3CCOCC3)cc2)C1 (stereo not drawn) showed an inhibition of 33.4%. In the case of CCOC(=O)Cc1csc(NC(=O)CSc2nnc(-c3cccnc3)n2Cc2ccco2)n1, the inhibition is reported as 17.3%. In the case of CCCCNC(=O)CSc1nnc(-c2ccco2)n1C, the inhibition is reported as 4.7%. Work on COc1ccc(CCNC(=O)C2CCCN2C(=O)Nc2ccccc2)cc1OC (stereo not drawn) yielded an inhibition of 23.5%. Work on O=C(CN1CCN(C(=O)C2CCCO2)CC1)Nc1c(Cl)cccc1Cl (stereo not drawn) yielded an inhibition of 26.3%. With c1nnc2c3c4c(sc3ncn12)CCC4 the inhibition was 0.9%. With Cc1cc(C)c(C#N)c(N2CCC(C(N)=O)CC2)n1 the inhibition was -42.6%. In the case of O=C(CNC(=O)c1ccccc1)NCC(=O)OCc1ccc(Cl)cc1, the inhibition is reported as 62.3% (active).

— PubChem BioAssay AID1565 (Sanford-Burnham Center for Chemical Genomics, 2009)
